For some assays here: Measured potencies and affinities stand elsewhere.
Columns and labels:
Parameters in all cases: scale not given: direction of the effect not stated beside the values
[1] = target: Protein translocase subunit SecA (Escherichia coli (strain K12)) (UniProt P10408); test: Assay to Identify E. coli SecA ATPase Inhibitors; format: functional; conditions: 30 µM
[2] = target: T1, Ubiquitin-activating enzyme e1, putative (Leishmania donovani (strain BPK282A1)) (UniProt E9BSI1); test: Leishmania donovani Ubiquitin Activating Enzyme (LdE1); format: functional; conditions: 30 µM
T1 sequence (whole entry): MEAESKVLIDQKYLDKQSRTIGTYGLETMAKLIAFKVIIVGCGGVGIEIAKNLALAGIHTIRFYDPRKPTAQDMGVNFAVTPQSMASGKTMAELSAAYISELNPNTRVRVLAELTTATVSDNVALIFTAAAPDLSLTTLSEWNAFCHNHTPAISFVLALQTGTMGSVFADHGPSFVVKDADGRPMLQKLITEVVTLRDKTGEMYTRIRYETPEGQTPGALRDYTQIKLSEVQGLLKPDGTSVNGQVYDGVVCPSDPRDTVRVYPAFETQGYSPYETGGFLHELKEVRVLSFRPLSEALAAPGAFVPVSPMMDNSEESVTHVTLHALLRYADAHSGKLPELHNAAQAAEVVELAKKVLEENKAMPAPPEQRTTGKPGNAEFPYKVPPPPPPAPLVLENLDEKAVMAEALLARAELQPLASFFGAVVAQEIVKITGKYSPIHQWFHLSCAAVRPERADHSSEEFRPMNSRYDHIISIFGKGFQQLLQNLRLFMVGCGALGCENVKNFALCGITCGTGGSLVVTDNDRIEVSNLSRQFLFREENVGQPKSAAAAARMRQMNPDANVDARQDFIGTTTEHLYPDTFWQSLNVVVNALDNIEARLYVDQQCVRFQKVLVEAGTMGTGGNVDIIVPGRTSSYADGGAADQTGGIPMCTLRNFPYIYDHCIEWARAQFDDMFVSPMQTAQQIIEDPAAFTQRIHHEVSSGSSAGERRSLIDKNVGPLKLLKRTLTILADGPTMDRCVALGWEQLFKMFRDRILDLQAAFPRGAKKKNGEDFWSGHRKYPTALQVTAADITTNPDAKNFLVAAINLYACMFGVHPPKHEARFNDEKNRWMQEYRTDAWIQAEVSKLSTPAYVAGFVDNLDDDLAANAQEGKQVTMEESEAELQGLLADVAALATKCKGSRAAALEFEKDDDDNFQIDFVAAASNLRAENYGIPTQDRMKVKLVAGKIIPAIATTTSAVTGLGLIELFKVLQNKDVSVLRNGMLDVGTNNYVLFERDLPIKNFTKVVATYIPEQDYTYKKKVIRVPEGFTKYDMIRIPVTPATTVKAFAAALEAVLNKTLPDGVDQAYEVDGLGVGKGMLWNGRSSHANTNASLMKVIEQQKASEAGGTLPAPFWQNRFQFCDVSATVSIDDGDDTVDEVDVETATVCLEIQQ

[3] = target: AMP-activated protein kinase, AMPK (Homo sapiens) (UniProt P54646+O43741+P54619+Q9UGJ0+Q9Y478+Q13131+Q9UGI9); test: AMP-dependent Kinase enzyme assay. An in vitro enzyme assay that detects ADP turnover that is directly proportional to AMPK activity. This uses naive AMPK that is activated during the assay with MK-8722; format: functional; conditions: 30 µM
[4] = target: Sialic acid-binding Ig-like lectin 9 (Homo sapiens) (UniProt Q9Y336); test: Hs-Siglec9 ALPHAscreen SOP 20170721; conditions: 10 µM
Trypanosoma cruzi = test: Trypanosoma cruzi phosphomannomutase and mannose-1-phosphate guanylyltransferase assay; format: functional; conditions: 10 µM
[5] = target: T2, Arginase-2, mitochondrial (Homo sapiens) (UniProt P78540); test: in vitro enzyme assay to detect the production of urea directly proportional to the activity of Arginase II; format: functional; conditions: 33.3 µM; further: in the data most compounds retested in dose-response had high values
T2 sequence (whole entry): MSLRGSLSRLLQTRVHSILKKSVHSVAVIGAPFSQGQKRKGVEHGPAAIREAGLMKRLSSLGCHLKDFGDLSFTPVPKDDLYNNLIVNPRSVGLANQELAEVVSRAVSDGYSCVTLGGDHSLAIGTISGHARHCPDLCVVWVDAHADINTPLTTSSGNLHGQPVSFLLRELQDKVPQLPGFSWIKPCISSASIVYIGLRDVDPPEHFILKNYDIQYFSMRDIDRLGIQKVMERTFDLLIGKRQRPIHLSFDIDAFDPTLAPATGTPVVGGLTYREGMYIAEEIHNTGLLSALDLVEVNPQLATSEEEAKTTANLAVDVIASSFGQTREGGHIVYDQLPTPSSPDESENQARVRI

[6] = target: T3, Proteasome subunit beta (Trypanosoma cruzi) (UniProt O96673); test: Trypanosoma cruzi proteasome chymotrypsin-like activity (TcProtChymo) assay.; further: in the data most compounds retested in dose-response had high values; format: functional; conditions: 9.37 µM
T3 sequence (whole entry): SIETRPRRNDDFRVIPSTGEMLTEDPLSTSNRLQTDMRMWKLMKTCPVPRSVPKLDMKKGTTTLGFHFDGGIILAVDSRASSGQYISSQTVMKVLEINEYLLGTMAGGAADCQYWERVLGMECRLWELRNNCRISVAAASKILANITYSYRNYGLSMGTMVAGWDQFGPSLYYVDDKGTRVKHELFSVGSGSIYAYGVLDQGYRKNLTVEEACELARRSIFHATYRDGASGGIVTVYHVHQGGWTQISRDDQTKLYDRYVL

Homo sapiens = species on record: Homo sapiens; test: To identify inhibition of the IFN signalling (Jak-Stat) pathway via expression of an eGFP reporter gene under the control of an IFN-stimulated response element (ISRE) containing MxA promoter.; format: functional; conditions: 30 µM
[7] = target: T4, Tyrosyl-tRNA synthetase, putative (Trypanosoma cruzi (strain CL Brener)) (UniProt Q4DSP6); test: Trypanosoma cruzi tyrosyl tRNA synthetase (TcYRS) _High Tyrosine SOP; format: functional; conditions: 30 µM; further: in the data most compounds retested in dose-response had high values
T4 sequence (whole entry): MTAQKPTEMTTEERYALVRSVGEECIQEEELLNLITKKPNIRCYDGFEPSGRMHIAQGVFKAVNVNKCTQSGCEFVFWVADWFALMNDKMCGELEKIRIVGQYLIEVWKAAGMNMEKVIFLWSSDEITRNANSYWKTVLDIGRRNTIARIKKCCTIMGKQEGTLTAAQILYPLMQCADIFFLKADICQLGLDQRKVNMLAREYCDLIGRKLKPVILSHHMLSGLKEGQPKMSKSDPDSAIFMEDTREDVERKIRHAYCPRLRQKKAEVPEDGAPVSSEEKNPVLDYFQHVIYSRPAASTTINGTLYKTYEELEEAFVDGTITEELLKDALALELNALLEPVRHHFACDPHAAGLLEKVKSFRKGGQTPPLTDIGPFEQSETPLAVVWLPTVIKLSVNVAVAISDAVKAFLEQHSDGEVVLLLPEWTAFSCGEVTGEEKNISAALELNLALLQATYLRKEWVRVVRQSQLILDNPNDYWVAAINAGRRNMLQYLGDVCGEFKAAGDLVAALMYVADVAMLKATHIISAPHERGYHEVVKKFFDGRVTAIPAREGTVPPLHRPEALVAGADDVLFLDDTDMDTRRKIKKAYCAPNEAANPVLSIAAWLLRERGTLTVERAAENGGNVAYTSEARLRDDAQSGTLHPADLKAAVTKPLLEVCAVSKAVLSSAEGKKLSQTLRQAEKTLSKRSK

[8] = target: T4, Tyrosyl-tRNA synthetase, putative (Trypanosoma cruzi (strain CL Brener)); test: Trypanosoma cruzi tyrosyl tRNA synthetase (TcYRS) SOP; format: functional; conditions: 30 µM
[9] = target: Chromo domain-containing protein 1 (Saccharomyces cerevisiae (strain ATCC 204508 / S288c) (Baker's yeast)) (UniProt P32657); test: ScCHD-1 Enzyme Inhibition Assay; format: functional; conditions: 30 µM; further: in the data most compounds retested in dose-response had high values
Chromo domain-containing protein 1 (Saccharomyces cerevisiae (strain ATCC 204508 / S288c) (Baker's yeast)), sequence (P32657 whole entry, the tested form may be a part): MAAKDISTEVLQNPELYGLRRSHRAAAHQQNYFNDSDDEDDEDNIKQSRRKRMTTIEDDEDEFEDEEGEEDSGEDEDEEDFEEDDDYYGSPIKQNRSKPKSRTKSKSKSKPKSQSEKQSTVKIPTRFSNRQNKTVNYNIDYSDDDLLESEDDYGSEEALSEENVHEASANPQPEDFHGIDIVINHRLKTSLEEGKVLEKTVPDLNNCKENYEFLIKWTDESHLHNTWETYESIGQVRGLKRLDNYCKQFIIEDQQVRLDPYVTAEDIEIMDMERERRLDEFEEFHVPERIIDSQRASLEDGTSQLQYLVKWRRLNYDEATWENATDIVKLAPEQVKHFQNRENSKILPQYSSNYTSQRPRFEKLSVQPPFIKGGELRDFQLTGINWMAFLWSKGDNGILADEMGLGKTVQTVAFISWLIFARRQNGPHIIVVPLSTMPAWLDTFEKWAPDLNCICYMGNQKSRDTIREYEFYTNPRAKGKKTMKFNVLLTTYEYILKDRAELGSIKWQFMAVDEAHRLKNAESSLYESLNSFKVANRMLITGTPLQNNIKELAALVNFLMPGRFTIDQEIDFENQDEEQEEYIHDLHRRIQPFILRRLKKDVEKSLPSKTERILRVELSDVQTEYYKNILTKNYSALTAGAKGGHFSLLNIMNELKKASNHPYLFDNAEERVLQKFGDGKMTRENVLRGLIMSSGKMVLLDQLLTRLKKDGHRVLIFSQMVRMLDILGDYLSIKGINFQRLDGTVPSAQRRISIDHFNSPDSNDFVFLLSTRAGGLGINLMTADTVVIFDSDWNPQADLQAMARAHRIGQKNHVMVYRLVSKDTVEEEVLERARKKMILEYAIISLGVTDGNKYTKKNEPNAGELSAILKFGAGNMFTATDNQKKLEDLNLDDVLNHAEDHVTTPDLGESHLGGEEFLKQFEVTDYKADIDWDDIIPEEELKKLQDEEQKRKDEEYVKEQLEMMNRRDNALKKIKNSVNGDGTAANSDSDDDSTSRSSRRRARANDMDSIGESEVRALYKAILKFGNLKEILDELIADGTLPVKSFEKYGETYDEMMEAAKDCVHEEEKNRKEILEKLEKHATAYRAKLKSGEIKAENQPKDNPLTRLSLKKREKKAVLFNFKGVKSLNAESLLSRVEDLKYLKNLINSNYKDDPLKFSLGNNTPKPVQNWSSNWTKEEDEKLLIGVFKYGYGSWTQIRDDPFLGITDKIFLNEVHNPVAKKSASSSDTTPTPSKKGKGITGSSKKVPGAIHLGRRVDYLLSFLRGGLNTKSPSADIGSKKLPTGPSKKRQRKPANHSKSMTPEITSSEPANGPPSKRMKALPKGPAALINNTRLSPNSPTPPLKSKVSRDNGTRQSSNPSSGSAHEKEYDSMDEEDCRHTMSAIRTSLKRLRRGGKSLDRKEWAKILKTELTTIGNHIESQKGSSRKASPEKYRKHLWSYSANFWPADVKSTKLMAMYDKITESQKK

Sialic acid-binding Ig-like lectin 9 (Homo sapiens), sequence (Q9Y336 whole entry): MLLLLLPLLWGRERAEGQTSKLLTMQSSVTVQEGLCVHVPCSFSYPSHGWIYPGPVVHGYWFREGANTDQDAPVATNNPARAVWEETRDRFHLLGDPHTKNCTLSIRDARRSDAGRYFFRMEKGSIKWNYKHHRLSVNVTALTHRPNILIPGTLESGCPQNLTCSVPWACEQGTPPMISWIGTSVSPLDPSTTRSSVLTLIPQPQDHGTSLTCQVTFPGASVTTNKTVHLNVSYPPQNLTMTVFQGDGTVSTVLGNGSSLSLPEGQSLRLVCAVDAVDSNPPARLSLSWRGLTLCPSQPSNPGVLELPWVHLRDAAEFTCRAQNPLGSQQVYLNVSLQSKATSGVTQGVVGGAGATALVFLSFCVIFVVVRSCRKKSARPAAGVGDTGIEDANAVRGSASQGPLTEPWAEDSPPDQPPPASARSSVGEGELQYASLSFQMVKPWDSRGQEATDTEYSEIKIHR
Protein translocase subunit SecA (Escherichia coli (strain K12)), sequence (P10408 whole entry): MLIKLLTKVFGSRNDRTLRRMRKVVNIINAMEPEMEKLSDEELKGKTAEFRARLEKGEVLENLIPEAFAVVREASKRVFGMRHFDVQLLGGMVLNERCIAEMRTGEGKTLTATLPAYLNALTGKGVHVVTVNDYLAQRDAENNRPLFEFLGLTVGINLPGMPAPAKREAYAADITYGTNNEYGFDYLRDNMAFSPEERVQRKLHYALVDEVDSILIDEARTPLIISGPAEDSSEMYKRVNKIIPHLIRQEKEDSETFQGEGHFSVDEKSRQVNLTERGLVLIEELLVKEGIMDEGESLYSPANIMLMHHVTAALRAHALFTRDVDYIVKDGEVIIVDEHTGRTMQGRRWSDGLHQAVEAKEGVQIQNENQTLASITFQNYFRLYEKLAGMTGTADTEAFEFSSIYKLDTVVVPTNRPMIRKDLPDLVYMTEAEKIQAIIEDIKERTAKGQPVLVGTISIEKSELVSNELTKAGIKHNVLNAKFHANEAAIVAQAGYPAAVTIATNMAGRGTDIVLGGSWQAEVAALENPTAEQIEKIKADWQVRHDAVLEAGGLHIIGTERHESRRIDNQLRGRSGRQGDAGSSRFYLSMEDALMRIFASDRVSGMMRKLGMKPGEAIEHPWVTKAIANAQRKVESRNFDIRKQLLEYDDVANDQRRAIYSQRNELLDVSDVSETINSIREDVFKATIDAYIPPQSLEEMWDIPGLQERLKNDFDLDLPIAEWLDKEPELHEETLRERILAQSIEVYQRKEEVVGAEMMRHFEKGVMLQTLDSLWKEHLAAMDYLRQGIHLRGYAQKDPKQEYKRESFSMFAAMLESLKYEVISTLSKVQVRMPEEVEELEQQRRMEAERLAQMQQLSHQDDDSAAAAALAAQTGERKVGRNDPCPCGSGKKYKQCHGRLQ

Structure (SMILES) | Percent Effect [1] [%] | Percent Effect [2] [%] | Percent Effect [3] [%] | Percent Effect [4] [%] | Percent Effect (Trypanosoma cruzi) [%] | Percent Effect [5] [%] | Percent Effect [6] [%] | Percent Effect (Homo sapiens) [%] | Percent Effect [7] [%] | Percent Effect [8] [%] | Percent Effect [9] [%]
CCCNC(=O)COc1ccc(C)cn1 | -4.18 | 11 | -5.89 | 4.96 | 4.76 | -0.798 | 6.59 | -7.03 | 6.25 | -3.7 | -11.8
Cc1cnc(CN2CCOC(Cn3nc(C)nc3C)C2)cn1 (stereo not given) | -1.64 | 17.7 | -6.35 | 2.13 | 4.82 | 3.42 | 15.8 | -21.9 | 6.4 | 24.1 | -3.57
O=C(Cc1ccc2c(c1)OCCO2)N1CCCC(n2cccn2)C1 (stereo not given) | 2.92 | 2.6 | 13.7 | -3.29 | 1.08 | 2.74 | 3.15 | 22.6 | -7.62 | -2.35 | -15
Cc1cc(C)n(C2CCCN(C(=O)c3cccc4[nH]ncc34)C2)n1 (stereo not given) | -5.51 | -13.5 | 6.86 | -7.42 | -4.49 | -1.67 | 7.69 | -0.356 | 6.93 | 3.66 | 2.88
CC(=O)Nc1nc(C(=O)N2CCCC(n3ccnc3)C2)cs1 (stereo not given) | -2.04 | -7.89 | -5.64 | -2.76 | -6.44 | 3.6 | -6.34 | -6.45 | 2.46 | 1.24 | 5.04
Cc1noc(C(C)C)c1C(=O)NS(=O)(=O)c1ccc2c(c1)OCCCO2 | -0.953 | 2.63 | 4.57 | 1.83 | 4.19 | -3.55 | 6.23 | 24.3 | 0 | 5.2 | 15.4
COc1ccc(Cl)cc1NCC(=O)NCCc1ccccn1 | -3.56 | -5.41 | -7.1 | 3.7 | -7.64 | 0.401 | 1.62 | 20.4 | 0.493 | 1.24 | 0.208
Cn1ccc(CN2CCC(Oc3ccccc3)CC2)cc1=O | -4.18 | 18.2 | -0.911 | 1.02 | -1.69 | -0.356 | 4.05 | -2.92 | 11.7 | 24.4 | -10.1
CC(=O)Nc1ncc(S(=O)(=O)Nc2ccc(F)cc2)s1 | -4.49 | 17.3 | -9.36 | -7.58 | 2.36 | -0.88 | 12.2 | 20.4 | 3.17 | 10.3 | -10.6
CCc1nc(CN2CCCN(C(=O)C(C)COC)CC2)cs1 (stereo not given) | -1.87 | 26 | -9.16 | 1.76 | 3 | 3.92 | 17.2 | 10.8 | 9.71 | 21.9 | -10.9
